Screens deposited in PubChem by several laboratories.
An excerpt weighted towards active compounds, which were near 2% of everything screened.
KKLEB cytotox = CF airway cell cytotoxicity counter-screen; KKLEB CF airway cells viability, ATPlite luminescence, overnight; hits give low values; cells stimulated with P. aeruginosa culture filtrate; activity change (cytotoxicity), % at 5 µM; actives 0.36% (n = 360,000);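 active = corrected activity change at or below -50% at 5 µM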
PAX8 reporter = PAX8 transcriptional activity inhibition; actives 1.2% (n = 360,000); inhibition, % at 12.6 µM; AID 652154; RMG-I TPO-luciferase reporter, SteadyGlo, 24 h;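 active = mean replicate inhibition at least 60% with every replicate also reaching 60%; inconclusive = only one of the two criteria is met; inactive = mean below 60% and not all replicates reaching 60%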;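 also: luciferase light reporting Pax8 driven TPO promoter activity; plate controls were median of neutral control wells for no effect and mitoxantrone controls for full effect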
CF NFkB block = cystic fibrosis NF-kB activation inhibition; KKLEB NF-kB-GFP reporter, PAF-induced, GFP fluorescence overnight; inhibition, % at 5 µM; actives 0.86% (n = 360,000);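 active = at least 50% inhibition at 5 µM, scaled per plate between neutral and stimulator controls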;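 also: PAF is a Pseudomonas aeruginosa culture filtrate used as stimulus; plate controls were PAF-stimulated DMSO wells for no effect and unstimulated DMSO wells for full effect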
LGR2 inh = inhibitors of bursicon-induced Drosophila LGR2 receptor cAMP signaling; inhibition, % at 9.99 µM; actives 0.35% (n = 380,000); HEK293 LGR2, CRE-luciferase, bursicon-stimulated, 4 h;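 active = drop in luminescence signal, shown as inhibition above about 50% in the replicate tests, limit read from the data, passing the limit was not always enough; inconclusive = probably only some replicates passing the limit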;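 also: agonist challenge used bursicon conditioned medium at about half maximal strength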
Shn3 3UTR inh = Schnurri-3 reporter inhibition in Clone20 osteoblasts | Clone20 osteoblast Shn3 3'UTR firefly luciferase, 24 h | actives 0.52% (n = 360,000) | AID 588674 | inhibition, % at 12.5 µM;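 active = mean inhibition of at least 75% with every replicate also reaching 75%; inconclusive = mean inhibition at least 75% but some replicate below; inactive = mean inhibition below 75%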;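 also: 0% = median of neutral control wells and 100% = pilot-screen positive control compound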
EWS-Fli block = inhibitors of EWS/Fli oncoprotein transcriptional activity. A673 NR0B1-luciferase reporter, viability-normalised. inhibition, % at 12.6 µM. actives 0.67% (n = 350,000). AID 651661;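 active = mean inhibition of at least 50% after viability correction, with every replicate also passing that limit; inconclusive = mean reaches 50% but only one of two replicates passes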;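 also: firefly luciferase signal divided by Alamar Blue viability fluorescence both relative to DMSO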
* hit, by the source's call; ! = a repeat was not active.

C[C@@H]1CN([C@H](C)CO)C(=O)Cc2cc(NC(=O)Nc3ccc(C(F)(F)F)cc3)ccc2O[C@@H]1CN(C)C(=O)Nc1ccc2c(c1)OCO2 was read as PAX8 reporter 24.3, LGR2 inh 20.7 and EWS-Fli block 1.9.
Screening COc1cccc(C#Cc2ccc([C@@H]3[C@@H](CO)N(C(=O)C4CCCCC4)[C@H]3C#N)cc2)c1 returned PAX8 reporter 69.6*, LGR2 inh 16.6 and EWS-Fli block 13.6.
Screening C[C@H](CO)N1C[C@H](C)[C@@H](CN(C)S(=O)(=O)c2ccc(Cl)cc2)OCCCC[C@H](C)Oc2ccc(NS(=O)(=O)c3ccc(F)cc3)cc2C1=O returned PAX8 reporter 84.2*, LGR2 inh 12.4 and EWS-Fli block -0.6.
Screening CCOC(=O)N/N=C/c1c(C)nn(-c2ccccc2Cl)c1Cl returned KKLEB cytotox -7.2, PAX8 reporter -156.3, CF NFkB block -12.7, LGR2 inh -39.0 and Shn3 3UTR inh -32.9.
Screening CCOC(=O)c1cn2nc(N3CCCC3)ccc2n1 returned KKLEB cytotox -0.8, PAX8 reporter 29.2, CF NFkB block -10.7, LGR2 inh 68.2*, Shn3 3UTR inh 24.8 and EWS-Fli block -51.1.
Screening CC1CCC(C(C)C)C(OC(=O)C[n+]2cc(-c3ccc(Cl)cc3)n3c2CCCCC3)C1 (centres undefined) returned KKLEB cytotox -16.1, PAX8 reporter 102.3*, CF NFkB block 26.3, LGR2 inh 39.9, Shn3 3UTR inh 59.7 and EWS-Fli block 49.2.
For C/C(=N\NC(=O)COc1ccccc1-c1ccccc1)c1ccccn1 the results were KKLEB cytotox -18.2, PAX8 reporter 81.1*, CF NFkB block 10.0, LGR2 inh 24.6, Shn3 3UTR inh 97.7* and EWS-Fli block 0.0.
For CCCC(=O)Nc1ccc2c(c1)OC[C@@H](C)N(Cc1ccc(-c3ccccn3)cc1)C[C@H](C)[C@@H](OC)CN(C)C2=O the results were LGR2 inh 11.8 and EWS-Fli block -0.7.
Screening O=C(NC[C@H]1[C@H](c2ccccc2)[C@@H](CO)N1C(=O)Cc1cccnc1)C1CC1 returned PAX8 reporter -16.6, LGR2 inh 0.8 and EWS-Fli block -9.3.
O=C1c2ccccc2-c2nnc(-c3ccc(F)cc3)cc21 was read as KKLEB cytotox -16.1, PAX8 reporter -120.5, CF NFkB block -10.5, LGR2 inh 51.5*, Shn3 3UTR inh -26.1 and EWS-Fli block 44.7.
Screening C[C@H](CO)N1C[C@H](C)[C@@H](CN(C)C(=O)Nc2ccc(F)cc2)Oc2ccc(NC(=O)CCC(F)(F)F)cc2CC1=O returned PAX8 reporter -8.1, LGR2 inh -7.4 and EWS-Fli block 0.2.
CN1C(=O)c2cc(NC(=O)c3cccc(F)c3)ccc2OC[C@H]2O[C@H](CC(=O)NCC3CC3)CC[C@H]21 was read as PAX8 reporter -0.4, LGR2 inh 3.0 and EWS-Fli block 6.8.
Screening C/C(=N\NC(=O)COc1ccccc1-c1ccccc1)c1ccc(O)cc1O returned KKLEB cytotox 1.7, PAX8 reporter 41.9, CF NFkB block -17.3, LGR2 inh 23.4, Shn3 3UTR inh 92.1* and EWS-Fli block 19.4.
For CNC(=O)C[C@H]1CC[C@@H]2[C@H](COc3ccc(NC(=O)Nc4ccccc4OC)cc3C(=O)N2C)O1 the results were PAX8 reporter -2.5, LGR2 inh 14.4 and EWS-Fli block -3.3.
CCN(CC)c1ccc(/C=C2/SC(=O)N(C(C)C)C2=O)o1 was read as KKLEB cytotox -14.2, PAX8 reporter 54.0, CF NFkB block 15.1, LGR2 inh 7.6, Shn3 3UTR inh 96.5* and EWS-Fli block 47.5.
For COc1ccc(Br)cc1/C(C)=N/NC1=NCCN1 the results were KKLEB cytotox -2.8, CF NFkB block 0.9 and Shn3 3UTR inh 46.5.
For Cc1cc(C)cc(NC(=O)c2ccc([N+](=O)[O-])o2)c1 the results were KKLEB cytotox -67.6*, PAX8 reporter 74.6*, CF NFkB block 84.8*, LGR2 inh 15.4, Shn3 3UTR inh 35.3 and EWS-Fli block 17.3.
Screening COc1ccc(CN(C)C[C@H]2Oc3ccc(NC(=O)NC4CCCCC4)cc3CC(=O)N([C@@H](C)CO)C[C@@H]2C)cc1 returned PAX8 reporter -9.7 and LGR2 inh 15.1.
`N#C[C@H]1[C@@H](c2ccc(C#Cc3ccc(F)cc3)cc2)[C@H](CO)N1C(=O)C1CCCC1` gave PAX8 reporter 86.9*, LGR2 inh 0.5 and EWS-Fli block 28.4.
Screening C[C@H]1CN([C@@H](C)CO)S(=O)(=O)c2ccc(/C=C/c3ccccc3)cc2O[C@H]1CN(C)C(=O)NC1CCCCC1 returned KKLEB cytotox 7.6, PAX8 reporter 70.2*!, CF NFkB block -18.8, LGR2 inh -13.9, Shn3 3UTR inh -11.7 and EWS-Fli block 5.1.
For CCCCCCN(C(=O)CCCCCN1C(=O)NC(c2ccc(-c3ccccc3)cc2)C(C(=O)OCc2ccccc2)=C1C)C(C(=O)NCCCC)C1CCCCC1 (centres undefined) the results were PAX8 reporter -6.0, LGR2 inh -1.7 and EWS-Fli block -0.3.
Cc1cccc(NCc2ccc(O)c3ncccc23)c1 was read as KKLEB cytotox -8.9, PAX8 reporter 78.8*, CF NFkB block 26.2, LGR2 inh inconclusive, Shn3 3UTR inh 64.7 and EWS-Fli block 15.2.
Cc1ccc(C(=O)Nc2ccc3c(c2)OCO3)cc1 was read as KKLEB cytotox -3.4, CF NFkB block -5.9 and Shn3 3UTR inh 6.0.
For COCC(=O)N1[C@H](CN(C)C(=O)c2cccnc2)[C@@H](c2ccccc2)[C@@H]1CO the results were PAX8 reporter -31.4, LGR2 inh 6.6 and EWS-Fli block 4.9.
For O=C(c1ccc(CS(=O)c2ccccc2Cl)o1)N1CCOCC1 (centres undefined) the results were KKLEB cytotox -2.1, PAX8 reporter -20.1, CF NFkB block 12.4, LGR2 inh 3.4, Shn3 3UTR inh -4.7 and EWS-Fli block 2.3.
`CCOc1ccc(Br)cc1C1=CC(=O)C[C@H](c2ccc(OC)cc2)C1` gave KKLEB cytotox -20.5, PAX8 reporter 30.8, CF NFkB block 36.5, LGR2 inh 23.6, Shn3 3UTR inh 93.5* and EWS-Fli block 57.4*.
`CN(C)C(=O)N1CCN(S(=O)(=O)c2ccc3ccccc3c2)CC1` gave KKLEB cytotox 5.8, PAX8 reporter 14.7, CF NFkB block -15.9, LGR2 inh -6.4, Shn3 3UTR inh 10.1 and EWS-Fli block 3.7.
`Cc1ccc(S(=O)(=O)Nc2ccc3c(c2)C(=O)N([C@@H](C)CO)C[C@H](C)[C@@H](CN(C)C(=O)Cc2ccccc2)OCCCC[C@@H](C)O3)cc1` gave PAX8 reporter 8.2, LGR2 inh 7.6 and EWS-Fli block 0.6.
COc1cccc(C(=O)N2C[C@H]3[C@@H](c4ccccc42)[C@@H](CO)N3Cc2ccccc2F)c1 was read as PAX8 reporter 9.0, LGR2 inh -0.6 and EWS-Fli block 0.6.
